Bioassay records deposited in PubChem by National Center for Advancing Translational Sciences (NCATS).
An excerpt weighted towards active compounds, which were near 10% of everything screened.
BAZ2B block: qHTS Assay for Inhibitors of BAZ2B; Bromodomain adjacent to zinc finger domain protein 2B (Homo sapiens), Q9UIF8; AlphaScreen BAZ2B-H3K14Ac peptide displacement; Potency, µM (top dose mostly 114 µM), for inactives: at the top dose activity change, negative = inhibition, actives largely listed as inhibitors; actives 4.4% (n = 360,000); AID 504333, 2011; also: % is scaled to controls: 0 for no effect and ±100 for the full control effect; nearly all actives have a fitted effect of over 60% in size
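BAZ2B (50 nM) with biotin-H3(5-23)K14Ac peptide (50 nM) in PBS pH 7.4, 0.01% Tween-20, preformed 30 min, then compound 30 min at room temperature; top concentration 110uM. AlphaScreen streptavidin donor/nickel chelate acceptor beads (10 ug/mL final), 20 min dark, signal read.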
GLS inhibitor: qHTS for Inhibitors of Glutaminase (GLS); GLS enzymatic activity, qHTS titration; AID 624170, 2012; Potency, µM (titrated, usually from 45.5 µM), for inactives: at the highest dose activity change, negative = inhibition, most hits filed as inhibitors; actives 0.21% (n = 410,000); also: % is scaled to controls: 0 for no effect and ±100 for the full control effect
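Compounds were pin-transferred onto hKGA, after which L-glutamine (1 mM solution) and a detection mix of glutamate oxidase, HRP and Amplex Red were added. Initial and 30 min RT fluorescence reads were collected.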
JMJD2A Tudor: qHTS Assay for Inhibitors of JMJD2A-Tudor Domain. Lysine-specific demethylase 4A (Homo sapiens), O75164. AlphaScreen JMJD2A-Tudor / H3K4me3 peptide binding. Potency, µM (doses to about 114 µM), for the others: at the highest dose activity change, negative = inhibition, most hits filed as inhibitors. actives 4.4% (n = 390,000); also: % is scaled to controls: 0 for no effect and ±100 for the full control effect; nearly all actives have a fitted effect of over 50% in size
Target sequence (O75164 whole entry, looked up, the tested form may be a part): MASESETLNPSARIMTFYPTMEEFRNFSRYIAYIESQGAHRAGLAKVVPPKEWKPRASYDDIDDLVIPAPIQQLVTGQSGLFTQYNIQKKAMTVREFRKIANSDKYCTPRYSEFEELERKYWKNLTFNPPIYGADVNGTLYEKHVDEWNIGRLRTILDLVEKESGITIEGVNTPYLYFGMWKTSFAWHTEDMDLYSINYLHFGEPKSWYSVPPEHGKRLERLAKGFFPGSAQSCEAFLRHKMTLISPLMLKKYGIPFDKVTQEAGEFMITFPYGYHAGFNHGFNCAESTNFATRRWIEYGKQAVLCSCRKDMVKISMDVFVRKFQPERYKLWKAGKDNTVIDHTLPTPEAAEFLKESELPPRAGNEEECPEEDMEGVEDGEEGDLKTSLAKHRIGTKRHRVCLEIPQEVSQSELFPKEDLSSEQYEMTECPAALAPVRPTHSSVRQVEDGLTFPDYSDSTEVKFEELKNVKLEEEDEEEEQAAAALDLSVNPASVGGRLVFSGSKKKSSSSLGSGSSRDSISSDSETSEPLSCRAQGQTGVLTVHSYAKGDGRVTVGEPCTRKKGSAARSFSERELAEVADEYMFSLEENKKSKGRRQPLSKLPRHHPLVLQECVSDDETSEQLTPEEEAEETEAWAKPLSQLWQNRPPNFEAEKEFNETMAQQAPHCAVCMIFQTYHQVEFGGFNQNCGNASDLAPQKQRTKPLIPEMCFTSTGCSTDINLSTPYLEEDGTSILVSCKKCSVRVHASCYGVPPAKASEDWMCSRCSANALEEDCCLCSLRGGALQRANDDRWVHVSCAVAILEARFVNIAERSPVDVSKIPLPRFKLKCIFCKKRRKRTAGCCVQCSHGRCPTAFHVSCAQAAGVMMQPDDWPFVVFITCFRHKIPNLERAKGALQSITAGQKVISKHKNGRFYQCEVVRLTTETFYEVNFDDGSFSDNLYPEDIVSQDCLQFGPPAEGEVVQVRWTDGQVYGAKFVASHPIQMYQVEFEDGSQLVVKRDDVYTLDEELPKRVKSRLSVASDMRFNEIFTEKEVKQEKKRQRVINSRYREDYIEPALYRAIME
HP1b chromo inh: HTS for Inhibitors of HP1-beta Chromodomain Interactions with Methylated Histone Tails; Potency, µM (series often up to 114 µM), inactives show at the top dose activity change, negative = inhibition, actives largely listed as inhibitors; actives 0.56% (n = 390,000); Chromobox protein homolog 1 (Homo sapiens), P83916; AlphaScreen HP1-beta / biotin-H3K9me3 peptide binding; also: nearly all actives have a fitted effect of over 70% in size
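Compound inhibition of the preformed complex between 50 nM HP1-beta and 50 nM biotinylated H3K9me3 peptide was read by AlphaScreen. Buffer was PBS pH 7.4 with 0.01% Tween-20. Incubations ran 30 min at room temperature, with 10 ug/mL donor/acceptor beads.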
G9a inh: qHTS Assay for Inhibitors of Histone Lysine Methyltransferase G9a | actives 8.8% (n = 350,000) | Histone-lysine N-methyltransferase EHMT2 (Homo sapiens), Q96KQ7 | G9a H3K9 monomethylation, AlphaScreen, 2 h | Potency, µM (doses to about 102 µM), for inactives: at the highest dose activity, negative = inhibition, most hits filed as inhibitors; also: % is scaled to controls: 0 for no effect and ±100 for the full control effect; nearly all actives have a fitted effect of over 75% in size
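AlphaScreen detection with an anti-monomethyl H3K9 antibody quantified product after a 2 h room-temperature reaction containing 500 nM biotinylated H3K9 peptide, 20 µM SAM and 20 nM enzyme, which had been preincubated 15 min with compound.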
The depositor's hits bear a star; ? = inconclusive; . = not tested or not shown; [ ] = dose if it differs, or a comment. Calls follow the shape of the dose curve; as a rule, active = well fitted curve in the direction sought with a large enough effect; inconclusive = small, poorly fitted or top-dose-only effect, or another doubt; inactive = no such curve, though single readings can be large; an effect the other way counts as inactive or inconclusive. Potency is read from the fitted curve at half-maximal effect.

SMILES | BAZ2B block | GLS inhibitor | JMJD2A Tudor | HP1b chromo inh | G9a inh
COc1ccccc1C(=O)NCCNC(=O)c1ccco1 | 1% | 27% | 25µM* | ? | -7%[59 µM]
CCOC(=O)N1CCN(C(=O)/C(=C/c2ccc(F)cc2)NC(=O)c2ccccc2)CC1 | -4% | -2% | -3% | 25% | 0%
O=[N+]([O-])c1ccc(N2CCCCC2)cc1SCCO | -12% | 0% | -21% | 34% | ?
O=C(Nc1ccccc1C(=O)NCCN1CCOCC1)c1ccco1 | -4% | 5% | 0% | 19% | 50µM*
CN(Cc1cccs1)C(=O)CSc1nc(N)cc(N)n1 | . | -2% | 79µM* | 11% | -1%
COc1ccc(NC(=O)CSc2nnc(-c3ccc(OC)cc3)s2)cc1 | 0% | -2% | -22% | 13%[57 µM] | -7%[59 µM]
COc1ccccc1OCCCCCCN1CCOCC1 | 50µM* | 10% | 20µM* | ? | 13µM*
CCN1CCN(c2cc(C)c3cc(NC(=O)c4cccc(Cl)c4)ccc3n2)CC1 | -2% | 2% | ? | -4% | -35%[59 µM]
COc1ccc(C2=NN(c3nc(C(=O)O)cs3)C(O)(C(F)(F)F)C2)c(OC)c1 (stereo unspecified) | 50µM* | -10% | 1% | 73% | -28%
CCC(C(=O)OC)n1c(-c2ccccc2)nc2ccccc2c1=O (stereo unspecified) | 31% | -1% | 101% | 109% | .
CC(=O)c1n[nH]nc1NC(=O)c1ccccc1 | 50µM* | 5% | 20µM* | 6% | 50µM*
CC(C)(C)c1ccc(OCCC(=O)OCC(=O)NC2CCCCC2)cc1 | 7% | 0% | 1% | 23% | 23%
CSC1=C(C#N)C(c2ccc(C(C)C)cc2)CC(=O)N1 (stereo unspecified) | -1% | 2% | -17% | 21% | ?
O=C(C1=C(O)C(=O)N(CCN2CCOCC2)C1c1ccc(Br)cc1)c1cc2ccccc2o1 (stereo unspecified) | ? | -5% | 6% | 29% | ?
C#CC[N+]1(CC#Cc2ccc(C#CC[N+]3(CC#C)CCOCC3)cc2)CCOCC1 | 9% | 1% | -15% | 11% | 8.9µM*
COc1cc(/C=N/N2CCN(C3c4ccccc4-c4ccccc43)CC2)cc(OC)c1OC | -39% | -3% | ? | ? | 50µM*
Cc1cccc(C2NC(=O)c3c(sc(C)c3C)N2)c1O (stereo unspecified) | -10% | -7% | -15% | 16% | 4%[12.7 µM]
COc1cc(OC)cc(Oc2ccc(S(=O)(=O)N3CCCCC3)cc2[N+](=O)[O-])c1 | -27% | 3% | ? | -15% | 79µM*
CN(c1ccc(F)cc1)S(=O)(=O)c1ccc2[nH]cc(C(=O)O)c(=O)c2c1 | -34% | -6% | -28% | 29% | ?
O=C(NCc1n[nH]c(=S)n1-c1ccccc1)c1ccc(S(=O)(=O)N2CCOCC2)cc1 | -4% | 5% | 7.1µM* | 10% | ?
CCN(CC)CCCN1C(=O)c2oc3ccccc3c(=O)c2C1c1cccs1 (stereo unspecified) | -32% | . | . | . | 50µM*
CN(C(=O)c1ccc(N2CCOCC2)c([N+](=O)[O-])c1)C1CCCCC1 | -8% | -7% | -9% | 24% | 19%
O=C(C1CCC(CNS(=O)(=O)c2cccc3cccnc23)CC1)N1CCCC1 (stereo unspecified) | 15% | -2% | -14% | 32% | -21%
Cc1ccc(NC(=O)Nc2sc(=S)n(C)c2C)cc1 | -2% | 9% | -15% | -23% | 25µM*
CN(C)S(=O)(=O)N1CCCC(C(=O)c2ccc(-c3ccccc3)cc2)C1 (stereo unspecified) | -3% | 0% | -11% | 21% | .
SMILES | BAZ2B block | GLS inhibitor | JMJD2A Tudor | HP1b chromo inh | G9a inh
Cc1ccc(NC(=O)C2(c3ccc([N+](=O)[O-])cc3)CCCC2)cc1 | 1% | -7% | -30% | 18% | -13%
CCn1nc(C)c(/C=N/NC(=S)Nc2ccc(Cl)cc2Cl)c1C | 0% | -3% | -22% | 7% | 10%
COc1ccc(C2CC(=O)C3=C(C2)Nc2ccccc2N(C(=O)CCC(=O)O)C3c2ccc(F)cc2)cc1 (stereo unspecified) | -1% | 9% | -10% | 56% | .
Cn1c(/C(C#N)=N/O)nc2ccccc21 | 71µM* | 4% | ? | 7% | ?
COc1cc(C(=O)NCC(c2ccc(N(C)C)cc2)N2CCc3ccccc32)cc(OC)c1OC (stereo unspecified) | 13µM* | 29% | 16µM* | ? | 18µM*
COc1cc(/C=N/NC(=O)c2nonc2C)ccc1O | -23% | 4% | -6% | 16% | -8%
Oc1ccc2ccccc2c1/C=N/n1cnnc1 | -3% | . | -1% | 20% | 32µM*
COc1ccccc1-c1nc(C#N)c(N2CCN(c3cccc(Cl)c3)CC2)o1 | 6% | -2% | ? | ? | 0.71µM*
O=C(N/N=C/c1cccn1-c1cccc(C(=O)O)c1)Nc1ccccc1 | 79µM* | 0% | ? | -24% | -6%[59 µM]
CCc1nc(SCC(=O)NNC(=O)c2ccc(OC)cc2)c2ccccc2n1 | -21% | 8.9µM* | 50µM* | -12% | 11%
O=C(COc1ccccc1Cl)Nc1nc(-c2ccncc2)cs1 | . | -4% | -3% | 20% | .
CC(=O)N1CCc2c(sc3c2c(=O)n(-c2ccccc2)c(=O)n3CC(=O)Nc2ccccc2)C1 | -2% | 1% | 79µM* | 9% | 6%[59 µM]
O=C(CSc1nnc2c(n1)[nH]c1ccccc12)Nc1ccc(N2CCOCC2)cc1 | -31% | 3% | 32µM* | 0% | .
CCC(c1nnnn1Cc1ccc2c(c1)OCO2)N1CCN(c2ccc(OC)cc2)CC1 (stereo unspecified) | 32µM* | 41% | ? | -42% | 40µM*
O=[N+]([O-])c1cccc(CN2CCC(Cc3ccccc3)CC2)c1 | 50µM* | -6% | 1.6µM* | ? | 35µM*
O=C(CCN1Cc2ccccc2C1)c1ccc2c(c1)OCCO2 | -12% | 40% | ? | 14% | 8.9µM*
COc1ccccc1NC(=S)N1CCN(c2ncccn2)CC1 | -20% | 7% | -3% | 7% | -6%
Cc1sc2nc(-c3ccccn3)[nH]c(=O)c2c1-c1ccccc1 | -3% | -15% | -14% | 18% | 10µM*
COC(=O)c1c2c(nc3ccccc13)CCC2 | -37% | 0% | -9% | 39% | ?
COc1cc(C(=O)NCCNC(=O)c2cc(OC)c(C)c(OC)c2)cc(OC)c1C | -11% | 6% | -3% | 23% | 32µM*
Cc1nn(CC(=O)Nc2nnc(CC(=O)N3CCCC3)s2)c(=O)c2ccccc12 | -3% | 6% | 4%[11.4 µM] | -8% | 45µM*
O=C(Cc1n[nH]c(=O)c2ccccc12)Nc1cc(C(F)(F)F)ccc1-n1cncn1 | 6% | 2% | -13% | 14% | 35µM*
N#CCCN/N=C(/Cc1nc2ccccc2[nH]1)c1ccc(Cl)cc1 | -6% | . | . | . | ?
O=C(NCCc1c[nH]c2ccccc12)c1ccc(Br)o1 | . | 14% | -26% | 16% | .
